# According to PubChem BioAssay (NCATS):
# Inconclusive results are not listed. Activity calls are given as the source filed them. Unless noted, the call rests on the fitted dose curve; in most records, active means well fitted curve in the direction sought with a large enough effect; inconclusive means small, poorly fitted or top-dose-only effect, or another doubt; inactive means no such curve, though single readings can be large; an effect the other way counts as inactive or inconclusive. Where a SMILES comes first, the peptide text is derived from it. The star is where a group is joined. AMC = Cc1cc(=O)oc2cc(N*)ccc12; Cbz = O=C(OCc1ccccc1)*
# Legend:
# [1] = target: Catechol O-methyltransferase (Homo sapiens) (UniProt P21964); experiment: Confirmatory Screen for Target Class Profiling of Small Molecule Inhibitors of Methyltransferases (AID 1745852; calls by dose curve; further: potency means the concentration at half of the fitted maximal effect; on activity change, negative = inhibition: on the % scale 0 is the no-effect control and ±100 the full control effect); details: MTase-Glo luminescence, SAH detection, recombinant enzyme; measured here: COMT max response; stronger effect = lower value
# [2] = target: Guanidinoacetate N-methyltransferase (Homo sapiens) (UniProt Q14353); experiment: as above; details: MTase-Glo luminescence, SAH detection, recombinant enzyme; activity change, negative = inhibition: at 57.3 µM (top of the series) unless noted
# [3] = target: Nicotinamide N-methyltransferase (Homo sapiens) (UniProt P40261); experiment: as above; details: MTase-Glo luminescence, SAH detection, recombinant enzyme; measured here: NNMT max response; stronger effect = lower value
# [4] = target: Phenylethanolamine N-methyltransferase (Homo sapiens) (UniProt P11086); experiment: as above; details: MTase-Glo luminescence, SAH detection, recombinant enzyme; measured here: PNMT max response; stronger effect = lower value
# [5] = target: Rap guanine nucleotide exchange factor 3 (Homo sapiens) (UniProt O95398); experiment: Confirmatory qHTS for antagonist of cAMP-regulated guanine nucleotide exchange factor 3 (EPAC1) (AID 1645880); details: EPAC1 Rap1B-BODIPY-GDP exchange, fluorescence; further: potency means the concentration at half of the fitted maximal effect; nearly all actives have a fitted effect of over 55% in size
# Summary of the method: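 Released BODIPY-GDP fluoresces less than Rap1-bound BODIPY-GDP; the signal is followed at 480/540 nm at 5-min intervals over 30 min, after 5 min at room temperature. Reactions contain 100 nM EPAC1, 250 nM RAP1B-BODIPY-GDP and 50 uM GDP; results are normalized to ATA and DMSO.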
# [6] = target: Rap guanine nucleotide exchange factor 3 (Homo sapiens) (UniProt O95398); experiment: Confirmatory qHTS for agonist of cAMP-regulated guanine nucleotide exchange factor 3 (EPAC1) (AID 1645881); details: EPAC1 Rap1B BODIPY-GDP exchange fluorescence, 100% = cAMP control response; series mostly up to 154 µM;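 further: EPAC1 catalysed release of BODIPY-GDP from Rap1B seen as fluorescence loss; nearly all actives have a fitted effect of over 75% in size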
# [7] = target: Rap guanine nucleotide exchange factor 4 (Homo sapiens) (UniProt Q8WZA2); experiment: Confirmatory qHTS for agonist of cAMP-regulated guanine nucleotide exchange factor 4 (EPAC2) (AID 1645884); details: EPAC2 GEF activity, Rap1B-BODIPY-GDP fluorescence, percent relative to cAMP agonist control; series mostly up to 154 µM;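 further: nucleotide exchange releases bodipy-GDP from Rap1 and this lowers its fluorescence; on the % scale 0 is the no-effect control and ±100 the full control effect; nearly all actives have a fitted effect of over 65% in size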
# [8] = target: Rap guanine nucleotide exchange factor 4 (Homo sapiens) (UniProt Q8WZA2); experiment: Confirmatory qHTS for antagonist of cAMP-regulated guanine nucleotide exchange factor 4 (EPAC2) (AID 1645885); details: EPAC2 Rap1B-BODIPY-GDP exchange fluorescence, biochemical; series mostly up to 12.7 µM; further: on the % scale 0 is the no-effect control and ±100 the full control effect; nearly all actives have a fitted effect of over 25% in size
# [9] = target: Rap guanine nucleotide exchange factor 3 (Homo sapiens) (UniProt O95398); experiment: Counterscreen qHTS for antagonist of cAMP-regulated guanine nucleotide exchange factor 3 (EPAC1) (AID 1645888); details: Rap1B-BODIPY-GDP nucleotide exchange, fluorescence; series mostly up to 154 µM; further: % of control where 0% means no effect
# Summary of the method: (§1)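 Rap1B-BODIPY-GDP 250 nM + GDP 50 uM; cpds 7-pt, final 9.74 nM–152 uM (activator mode) or from 7.32 nM upwards (inhibitor mode); RT; FI 480/540 nm at 5 and 30 min, then ± cAMP, reread.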
# [10] = target: Rap guanine nucleotide exchange factor 3 (Homo sapiens) (UniProt O95398); experiment: Counterscreen qHTS for agonist of cAMP-regulated guanine nucleotide exchange factor 3 (EPAC1) (AID 1645889); details: EPAC1 Rap1B-BODIPY-GDP exchange, fluorescence; series mostly up to 154 µM; further: % of control where 0% means no effect; nearly all actives have a fitted effect of over 40% in size
# Summary of the method: as §1
# Chain of Rap guanine nucleotide exchange factor 3 (Homo sapiens) (O95398 whole entry, looked up): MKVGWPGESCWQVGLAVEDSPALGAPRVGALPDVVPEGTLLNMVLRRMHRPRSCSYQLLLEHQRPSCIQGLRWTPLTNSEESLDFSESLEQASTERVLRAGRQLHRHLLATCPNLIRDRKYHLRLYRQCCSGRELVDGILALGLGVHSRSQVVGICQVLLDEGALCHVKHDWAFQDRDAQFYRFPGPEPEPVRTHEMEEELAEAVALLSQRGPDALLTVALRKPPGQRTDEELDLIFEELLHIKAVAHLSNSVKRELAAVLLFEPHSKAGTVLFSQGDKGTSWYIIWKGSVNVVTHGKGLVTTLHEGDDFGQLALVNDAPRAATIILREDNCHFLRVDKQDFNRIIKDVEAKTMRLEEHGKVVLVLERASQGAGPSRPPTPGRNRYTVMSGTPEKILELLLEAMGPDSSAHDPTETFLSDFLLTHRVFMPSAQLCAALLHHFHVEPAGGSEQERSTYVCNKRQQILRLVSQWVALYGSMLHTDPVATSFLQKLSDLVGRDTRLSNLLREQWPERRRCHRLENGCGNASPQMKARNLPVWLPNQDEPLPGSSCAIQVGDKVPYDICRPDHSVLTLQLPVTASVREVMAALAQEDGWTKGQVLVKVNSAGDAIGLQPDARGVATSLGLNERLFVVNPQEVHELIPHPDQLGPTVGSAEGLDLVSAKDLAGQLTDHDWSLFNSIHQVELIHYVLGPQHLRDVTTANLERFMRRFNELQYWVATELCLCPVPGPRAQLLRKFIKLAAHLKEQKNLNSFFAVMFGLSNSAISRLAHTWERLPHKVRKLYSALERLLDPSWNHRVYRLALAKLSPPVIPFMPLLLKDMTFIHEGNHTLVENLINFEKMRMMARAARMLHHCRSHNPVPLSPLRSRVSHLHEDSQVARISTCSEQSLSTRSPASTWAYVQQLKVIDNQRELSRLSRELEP
# Chain of Phenylethanolamine N-methyltransferase (Homo sapiens) (P11086 whole entry, looked up): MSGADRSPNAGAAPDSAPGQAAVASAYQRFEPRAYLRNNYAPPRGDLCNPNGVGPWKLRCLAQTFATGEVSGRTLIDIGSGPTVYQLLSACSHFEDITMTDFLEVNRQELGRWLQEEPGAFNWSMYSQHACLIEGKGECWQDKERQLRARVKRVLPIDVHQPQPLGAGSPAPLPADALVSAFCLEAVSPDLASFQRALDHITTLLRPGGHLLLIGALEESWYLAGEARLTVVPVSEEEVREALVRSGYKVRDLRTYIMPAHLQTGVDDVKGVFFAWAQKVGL
# Chain of Rap guanine nucleotide exchange factor 4 (Homo sapiens) (Q8WZA2 whole entry, looked up): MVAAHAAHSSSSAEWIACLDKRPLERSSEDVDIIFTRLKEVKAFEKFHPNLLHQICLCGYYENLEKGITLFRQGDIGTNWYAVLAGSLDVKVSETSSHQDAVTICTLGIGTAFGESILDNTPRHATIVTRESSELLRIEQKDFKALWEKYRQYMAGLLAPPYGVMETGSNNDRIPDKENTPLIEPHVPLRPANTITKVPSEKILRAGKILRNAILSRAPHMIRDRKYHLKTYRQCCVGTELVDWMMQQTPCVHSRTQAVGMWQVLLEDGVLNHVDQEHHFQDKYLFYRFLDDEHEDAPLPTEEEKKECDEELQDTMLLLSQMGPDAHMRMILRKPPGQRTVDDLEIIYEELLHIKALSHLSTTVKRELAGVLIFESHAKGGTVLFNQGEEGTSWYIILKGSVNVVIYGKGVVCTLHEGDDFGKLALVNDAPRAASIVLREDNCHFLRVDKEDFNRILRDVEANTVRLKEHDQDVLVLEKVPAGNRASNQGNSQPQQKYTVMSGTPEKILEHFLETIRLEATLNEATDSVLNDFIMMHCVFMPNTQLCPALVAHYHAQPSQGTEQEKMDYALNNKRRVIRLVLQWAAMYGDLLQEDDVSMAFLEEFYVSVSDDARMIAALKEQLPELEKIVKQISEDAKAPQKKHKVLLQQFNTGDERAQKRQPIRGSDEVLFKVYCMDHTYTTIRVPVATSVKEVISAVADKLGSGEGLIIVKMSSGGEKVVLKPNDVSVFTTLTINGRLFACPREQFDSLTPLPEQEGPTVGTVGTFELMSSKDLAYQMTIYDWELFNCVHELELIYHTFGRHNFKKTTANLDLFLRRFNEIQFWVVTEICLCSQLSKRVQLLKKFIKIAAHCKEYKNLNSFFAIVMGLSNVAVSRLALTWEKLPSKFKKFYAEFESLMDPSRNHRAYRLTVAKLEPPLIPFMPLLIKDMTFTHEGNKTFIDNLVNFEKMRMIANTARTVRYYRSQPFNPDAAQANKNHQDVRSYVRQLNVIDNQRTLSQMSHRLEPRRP
# Chain of Catechol O-methyltransferase (Homo sapiens) (P21964 whole entry, looked up): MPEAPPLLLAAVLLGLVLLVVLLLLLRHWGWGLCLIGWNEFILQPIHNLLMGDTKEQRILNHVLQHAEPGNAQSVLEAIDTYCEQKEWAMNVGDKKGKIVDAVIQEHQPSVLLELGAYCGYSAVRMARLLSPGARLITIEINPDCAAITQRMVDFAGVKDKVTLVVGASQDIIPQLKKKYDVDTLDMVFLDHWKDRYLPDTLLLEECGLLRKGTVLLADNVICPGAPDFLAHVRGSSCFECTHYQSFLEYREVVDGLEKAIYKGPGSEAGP
# Chain of Nicotinamide N-methyltransferase (Homo sapiens) (P40261 whole entry, looked up): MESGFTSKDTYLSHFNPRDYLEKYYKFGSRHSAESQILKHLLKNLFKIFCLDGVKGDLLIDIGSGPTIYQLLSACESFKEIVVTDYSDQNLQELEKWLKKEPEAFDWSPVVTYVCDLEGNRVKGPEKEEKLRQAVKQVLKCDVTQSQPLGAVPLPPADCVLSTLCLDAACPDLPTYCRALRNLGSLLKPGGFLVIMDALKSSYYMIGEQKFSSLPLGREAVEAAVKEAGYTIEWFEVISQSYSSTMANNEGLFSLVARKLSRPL
smiles,measurement,setting,value
O=C(O)CCc1ccc(NCc2cccc3c2CCCN3CCOc2ccccc2)cc1F,activity,[1],-3.27%
same,"activity change, negative = inhibition",[2],-0.799%
same,activity,[3],-32.3%
same,activity,[4],-5.97%
COc1c2c(c(C)c3c1C(=O)OC3)OC1(C)CC(O)C34OC(OC)(CC(O)C3(C)C1C2)OC4(C)C (stereo not given),activity,[1],-15%
same,"activity change, negative = inhibition",[2],-2.68% [at 29.8 µM]
same,activity,[3],-8.14%
same,activity,[4],-5.39%
COc1cc(C2Oc3c(OC)cc(CCCO)cc3C2CO)ccc1O (stereo not given),activity,[1],-80.9%
same,"activity change, negative = inhibition",[2],-2.79%
same,activity,[3],-9.4%
same,activity,[4],-8.69%
C=Cc1cc2oc(-c3ccc(O)c(F)c3)nc2cc1O,activity,[1],-57%
same,Potency,[2],30.4 µM (active)
same,activity,[3],-39.5%
same,activity,[4],-56.3%
COc1ccc(CC(NC(C)=O)C(=O)O)cc1 (stereo not given),activity,[1],-71.7%
same,"activity change, negative = inhibition",[2],0%
same,activity,[3],1.04%
same,activity,[4],-0.971%
C[C@@H]1O[C@@H](OC[C@H]2O[C@@H](OCc3ccccc3)[C@H](O)[C@@H](O)[C@@H]2O)[C@H](O)[C@H](O)[C@H]1O,activity,[1],-64.3%
same,"activity change, negative = inhibition",[2],-3.1% [at 29.8 µM]
same,activity,[3],-3.31%
same,activity,[4],-2.48%
CC1CCCCCCCc2cc(O)cc(O)c2C(=O)O1 (stereo not given),activity,[1],-69.9%
same,Potency,[2],30.4 µM (active)
same,activity,[3],-60.9%
same,activity,[4],-64.4%
CC(=O)OC/C(=C/C(=O)O)CC[C@@H]1C(C)=CC(=O)[C@@H]2C(C)(C)CCC[C@@]12C,activity,[1],-62.3%
same,"activity change, negative = inhibition",[2],0%
same,activity,[3],-1.14%
same,activity,[4],-1.13%
COc1cc(/C=C/C(=O)OC[C@H]2O[C@@H](OC3OC=C(C(=O)O)C4C(O)CC(C)(O)C34)[C@H](O)[C@@H](O)[C@@H]2O)cc(OC)c1O (stereo not given in full),activity,[1],-54.7%
same,"activity change, negative = inhibition",[2],-2.09% [at 19.1 µM]
same,activity,[3],0.931%
same,activity,[4],-3.81%
CCOc1ccc(-c2cc(NC(=O)c3c(F)cccc3F)c(C(=O)O)s2)cc1,Potency,[5],9.53 µM (active)
same,outcome,[6],inactive
same,outcome,[7],inactive
same,outcome,[8],inactive
same,outcome,[9],inactive
same,outcome,[10],inactive
same,activity,[1],-2.79%
same,"activity change, negative = inhibition",[2],0.993%
same,activity,[3],-5.18%
same,activity,[4],-2.03%
CSC(=O)OCC1=C[C@@H]2OC(=O)C3=CO[C@@H](O[C@@H]4O[C@H](CO)[C@@H](O)[C@H](O)[C@H]4O)[C@H]1[C@@H]32,activity,[1],-58.6%
same,"activity change, negative = inhibition",[2],-9.29% [at 29.8 µM]
same,activity,[3],-7.9%
same,activity,[4],-7.61%
Cc1cc(=O)oc2cc(NC(=O)[C@H](CCC(=O)O)NC(=O)[C@H](CC(C)C)NC(=O)[C@H](CC(C)C)NC(=O)OCc3ccccc3)ccc12 (Cbz-Leu-Leu-Glu-{AMC}),activity,[1],-1.08%
same,"activity change, negative = inhibition",[2],0%
same,activity,[3],-71.3%
same,activity,[4],-1.44%
C=C1C[C@]23C[C@@]1(O)CC[C@H]2[C@@]12C=C[C@H](O)[C@@](C)(C(=O)O1)[C@H]2[C@@H]3C(=O)O,outcome,[6],inactive
same,outcome,[7],inactive
C/C(=C\CC/C(C)=C/CC[C@]1(C)CCc2cc(O)cc(C)c2O1)CC/C=C(\C)C(=O)O,activity,[1],-20.5%
same,"activity change, negative = inhibition",[2],0% [at 29.8 µM]
same,activity,[3],-14.3%
same,activity,[4],-0.0782%
CC(C)(O)C1CC=C(C(=O)OC[C@H]2O[C@@H](OC(=O)C3=CCC(C(C)(C)O)CC3)[C@H](O)[C@@H](O)[C@@H]2O)CC1 (stereo not given in full),activity,[1],-62.1%
same,"activity change, negative = inhibition",[2],-9.84% [at 29.8 µM]
same,activity,[3],-5.04%
same,activity,[4],-5.85%
CC(=O)OC/C(=C/C(=O)O)CC[C@@H]1C(CO)=CC[C@@H]2C(C)(C)CCC[C@@]12C,activity,[1],-82.3%
same,"activity change, negative = inhibition",[2],-4.99%
same,activity,[3],-8.71%
same,activity,[4],-5.03%
O=C(O)CC(CCc1ccccc1)OC1OC(CO)C(O)C(O)C1O (stereo not given),activity,[1],-76.5%
same,"activity change, negative = inhibition",[2],-3.69%
same,activity,[3],-1.93%
same,activity,[4],-2.51%
COc1cnc(-c2ccc(Cn3c(CC(C)(C)C(=O)O)c(SC(C)(C)C)c4cc(OC[C@@H]5Cc6ccccc6N5C(C)=O)ccc43)cc2)nc1,activity,[1],-6.21%
same,"activity change, negative = inhibition",[2],-3.63%
same,activity,[3],-11.1%
same,activity,[4],-8.45%
CC1(CO)CC(O)C2(C)CCC3(C)C(=CCC4C5(C=O)CCC(OC6OC(C(=O)O)C(O)C(O)C6OC6OC(C(=O)O)C(O)C(O)C6O)C(C)(C)C5CCC43C)C2C1 (stereo not given),activity,[1],-73.8%
same,"activity change, negative = inhibition",[2],0.442% [at 19.1 µM]
same,activity,[3],-0.108%
same,activity,[4],1.8%
CC1=C2CC3C(CCC3(C)O)C(C)(O)CC2OC1=O (stereo not given),activity,[1],-78.6%
same,"activity change, negative = inhibition",[2],0%
same,activity,[3],0%
same,activity,[4],0%
COCc1c(O)c(C(=O)O)c(C)c2c1OC(=O)c1c(C)cc(O)c(CO)c1O2,activity,[1],-62.5%
same,"activity change, negative = inhibition",[2],-4.52%
same,activity,[3],-3.54%
same,activity,[4],-4.35%
COc1c2cc(c(O[C@@H]3O[C@H](CO)[C@@H](O)[C@H](O)[C@H]3O)c1OC)CCCCC(O)CCc1ccc(O)c-2c1 (stereo not given in full),activity,[1],-87.3%
same,"activity change, negative = inhibition",[2],-7.96% [at 29.8 µM]
same,activity,[3],-5.32%
same,activity,[4],-8.72%
C=C1CC/C=C(/CO)C(=O)C[C@@H]2[C@@H]1C[C@@]2(C)COC(C)=O,activity,[1],-65.6%
same,"activity change, negative = inhibition",[2],0%
same,activity,[3],0.048%
same,activity,[4],1.6%
COc1ccccc1CN[C@H]1CCCN[C@H]1c1ccccc1,activity,[1],0.295%
same,"activity change, negative = inhibition",[2],7.32%
same,activity,[3],-6.63%
same,activity,[4],-0.84%
